Assay results reported in PMC7862700, “An all-to-all approach to the identification of sequence-specific readers for epigenetic DNA modifications on cytosine”.

Columns and labels:
Experiment in all cases: DAPPL (digital affinity profiling via proximity ligation, sequencing); 10 mM Tris-HCl pH 7.5, 50 mM NaCl, 1 mM DTT, 4% glycerol, room temperature, 30 min; GST-TFs on glutathione beads, 16-mer random dsDNA library, 0.1% formaldehyde crosslink after washing; high values mean tight binding
Conditions in all cases: protein: recombinant; tags: N-terminal GST; dsDNA, one strand shown
ELK1 = target: T1, ELK1 (Homo sapiens, UniProt P19419 1-428)
T1 sequence: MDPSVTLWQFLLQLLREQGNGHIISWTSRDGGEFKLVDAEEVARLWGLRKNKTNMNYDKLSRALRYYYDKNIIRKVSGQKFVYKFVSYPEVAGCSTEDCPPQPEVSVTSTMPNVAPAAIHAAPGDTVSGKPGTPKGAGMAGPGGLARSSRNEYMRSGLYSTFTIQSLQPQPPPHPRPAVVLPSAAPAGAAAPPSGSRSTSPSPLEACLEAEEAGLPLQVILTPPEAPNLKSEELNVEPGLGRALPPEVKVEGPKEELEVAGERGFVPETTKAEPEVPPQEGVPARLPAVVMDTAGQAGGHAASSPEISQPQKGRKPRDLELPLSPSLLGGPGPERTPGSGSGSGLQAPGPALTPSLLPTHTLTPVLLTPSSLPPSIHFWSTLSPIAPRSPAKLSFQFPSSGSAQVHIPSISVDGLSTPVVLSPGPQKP
Method in brief: (§1)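 Binding signal is each hexamer's read frequency for a factor divided by its frequency in the tag-only sample. The factors were GST-fused human transcription factors from yeast, captured on glutathione beads, DNA-barcoded and pooled with that sample. Pools were incubated with 200 nmole of a random double-stranded 16-mer DNA library in Tris/NaCl/DTT/glycerol buffer at room temperature for 30 min, then washed, crosslinked with 0.1% formaldehyde, proximity-ligated with BsaI/T4 ligase (1 h, 37 °C), PCR-amplified and sequenced on an Illumina NextSeq500.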

GABPA = target: T2, GABPA (Homo sapiens, UniProt Q06546 1-454)
T2 sequence: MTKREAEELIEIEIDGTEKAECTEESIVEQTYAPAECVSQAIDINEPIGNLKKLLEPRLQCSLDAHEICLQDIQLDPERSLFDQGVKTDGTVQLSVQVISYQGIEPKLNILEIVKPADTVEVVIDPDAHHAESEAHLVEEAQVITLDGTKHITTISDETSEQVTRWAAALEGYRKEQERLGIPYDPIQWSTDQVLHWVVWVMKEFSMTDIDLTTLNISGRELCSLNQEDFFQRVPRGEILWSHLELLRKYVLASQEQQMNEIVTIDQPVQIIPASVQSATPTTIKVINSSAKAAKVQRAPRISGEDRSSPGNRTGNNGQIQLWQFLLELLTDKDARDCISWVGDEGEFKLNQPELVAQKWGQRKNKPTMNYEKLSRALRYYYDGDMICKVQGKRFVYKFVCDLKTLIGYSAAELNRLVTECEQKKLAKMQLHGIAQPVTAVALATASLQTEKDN
Method in brief: as §1

ERG = target: T3, ERG (Homo sapiens, UniProt P11308 1-479)
T3 sequence: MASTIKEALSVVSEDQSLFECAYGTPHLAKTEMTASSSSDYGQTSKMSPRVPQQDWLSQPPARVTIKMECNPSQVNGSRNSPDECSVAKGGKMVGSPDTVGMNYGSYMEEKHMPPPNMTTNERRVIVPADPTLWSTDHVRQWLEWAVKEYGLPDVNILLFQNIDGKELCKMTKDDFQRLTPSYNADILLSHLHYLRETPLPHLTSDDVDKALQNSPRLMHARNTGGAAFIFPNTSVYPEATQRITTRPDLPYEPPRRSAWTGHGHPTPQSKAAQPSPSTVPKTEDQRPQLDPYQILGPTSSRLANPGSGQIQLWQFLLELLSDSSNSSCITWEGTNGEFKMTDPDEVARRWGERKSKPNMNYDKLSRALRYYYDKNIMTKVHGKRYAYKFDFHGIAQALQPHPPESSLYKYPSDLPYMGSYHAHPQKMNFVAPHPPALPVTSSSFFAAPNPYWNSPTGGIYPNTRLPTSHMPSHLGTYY
Method in brief: as §1

ELF1 = ELF1 (Homo sapiens, UniProt P32519 1-619)
Method in brief: as §1

EHF = target: T4, EHF (Homo sapiens, UniProt Q9NZC4 1-300)
T4 sequence: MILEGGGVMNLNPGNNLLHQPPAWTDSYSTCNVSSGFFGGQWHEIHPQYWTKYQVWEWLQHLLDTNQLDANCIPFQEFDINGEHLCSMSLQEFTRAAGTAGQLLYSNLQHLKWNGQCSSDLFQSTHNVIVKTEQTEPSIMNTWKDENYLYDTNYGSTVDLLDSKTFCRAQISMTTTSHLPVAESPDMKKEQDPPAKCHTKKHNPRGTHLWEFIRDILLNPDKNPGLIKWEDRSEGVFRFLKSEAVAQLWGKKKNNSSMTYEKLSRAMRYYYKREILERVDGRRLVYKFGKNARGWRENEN
Method in brief: as §1

SPIB = SPIB (Homo sapiens, UniProt Q01892 1-262)
Method in brief: as §1

FEV = target: T5, FEV (Homo sapiens, UniProt Q99581 1-238)
T5 sequence: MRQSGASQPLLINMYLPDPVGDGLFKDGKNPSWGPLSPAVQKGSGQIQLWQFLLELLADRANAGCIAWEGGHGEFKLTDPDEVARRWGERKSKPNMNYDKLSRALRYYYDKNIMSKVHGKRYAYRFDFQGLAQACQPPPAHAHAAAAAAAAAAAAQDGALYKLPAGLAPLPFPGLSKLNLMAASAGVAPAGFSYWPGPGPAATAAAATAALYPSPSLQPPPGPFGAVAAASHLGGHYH
Method in brief: as §1

ETV5 = ETV5 (Homo sapiens, UniProt P41161 1-510)
Method in brief: as §1

ELF4 = ELF4 (Homo sapiens, UniProt Q99607 1-663)
Method in brief: as §1

ELK4 = target: T6, ELK4 (Homo sapiens, UniProt P28324-2 1-405)
T6 sequence: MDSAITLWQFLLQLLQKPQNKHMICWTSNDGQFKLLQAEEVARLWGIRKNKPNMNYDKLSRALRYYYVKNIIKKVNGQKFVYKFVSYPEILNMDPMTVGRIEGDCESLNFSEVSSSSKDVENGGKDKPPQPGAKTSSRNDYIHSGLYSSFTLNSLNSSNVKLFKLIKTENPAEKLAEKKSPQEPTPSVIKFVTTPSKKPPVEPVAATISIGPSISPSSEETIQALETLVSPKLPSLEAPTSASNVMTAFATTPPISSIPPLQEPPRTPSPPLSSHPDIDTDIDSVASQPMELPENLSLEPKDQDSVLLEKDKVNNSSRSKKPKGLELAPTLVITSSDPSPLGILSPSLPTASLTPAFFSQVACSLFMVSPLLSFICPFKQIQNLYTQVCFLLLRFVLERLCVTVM
Method in brief: as §1

Chain of ELF4 (Q99607 whole entry): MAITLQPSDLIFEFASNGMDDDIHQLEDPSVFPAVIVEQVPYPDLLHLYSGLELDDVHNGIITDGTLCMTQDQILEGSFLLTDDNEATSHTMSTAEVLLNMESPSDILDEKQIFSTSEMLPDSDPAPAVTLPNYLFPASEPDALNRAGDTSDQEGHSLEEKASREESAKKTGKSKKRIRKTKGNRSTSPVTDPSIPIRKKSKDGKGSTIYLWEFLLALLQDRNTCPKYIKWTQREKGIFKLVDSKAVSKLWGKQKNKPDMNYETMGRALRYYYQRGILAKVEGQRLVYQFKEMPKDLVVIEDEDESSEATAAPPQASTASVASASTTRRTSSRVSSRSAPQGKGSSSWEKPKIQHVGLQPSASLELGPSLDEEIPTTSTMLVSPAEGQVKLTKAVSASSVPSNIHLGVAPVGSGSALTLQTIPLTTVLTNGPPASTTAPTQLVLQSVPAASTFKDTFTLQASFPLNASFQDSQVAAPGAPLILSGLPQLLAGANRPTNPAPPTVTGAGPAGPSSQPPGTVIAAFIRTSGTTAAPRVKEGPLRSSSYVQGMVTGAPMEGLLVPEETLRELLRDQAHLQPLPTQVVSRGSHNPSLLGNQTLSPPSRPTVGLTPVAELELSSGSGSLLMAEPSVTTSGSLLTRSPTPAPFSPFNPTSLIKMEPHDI
Chain of ETV5 (P41161 whole entry): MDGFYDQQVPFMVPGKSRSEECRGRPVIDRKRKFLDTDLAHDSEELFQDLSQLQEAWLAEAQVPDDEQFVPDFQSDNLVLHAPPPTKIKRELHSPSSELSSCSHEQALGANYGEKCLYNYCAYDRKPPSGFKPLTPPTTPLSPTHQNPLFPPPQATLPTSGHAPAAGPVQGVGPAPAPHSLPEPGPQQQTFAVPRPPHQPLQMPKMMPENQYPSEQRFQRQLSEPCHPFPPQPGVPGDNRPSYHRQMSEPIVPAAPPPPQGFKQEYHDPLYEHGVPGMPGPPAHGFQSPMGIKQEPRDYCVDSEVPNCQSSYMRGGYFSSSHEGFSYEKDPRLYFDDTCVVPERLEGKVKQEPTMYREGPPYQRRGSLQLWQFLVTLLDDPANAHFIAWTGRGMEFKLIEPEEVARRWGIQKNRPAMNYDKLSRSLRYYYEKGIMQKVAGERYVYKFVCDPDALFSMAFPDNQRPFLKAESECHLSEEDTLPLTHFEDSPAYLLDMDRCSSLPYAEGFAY
Chain of SPIB (Q01892 whole entry): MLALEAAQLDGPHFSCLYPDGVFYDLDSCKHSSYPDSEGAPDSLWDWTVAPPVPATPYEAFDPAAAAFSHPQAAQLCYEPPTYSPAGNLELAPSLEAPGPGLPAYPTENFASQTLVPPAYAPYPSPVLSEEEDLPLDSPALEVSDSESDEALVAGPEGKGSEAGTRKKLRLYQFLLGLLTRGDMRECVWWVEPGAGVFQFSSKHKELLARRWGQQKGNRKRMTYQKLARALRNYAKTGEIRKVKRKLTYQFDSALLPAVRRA
Chain of ELF1 (P32519 whole entry): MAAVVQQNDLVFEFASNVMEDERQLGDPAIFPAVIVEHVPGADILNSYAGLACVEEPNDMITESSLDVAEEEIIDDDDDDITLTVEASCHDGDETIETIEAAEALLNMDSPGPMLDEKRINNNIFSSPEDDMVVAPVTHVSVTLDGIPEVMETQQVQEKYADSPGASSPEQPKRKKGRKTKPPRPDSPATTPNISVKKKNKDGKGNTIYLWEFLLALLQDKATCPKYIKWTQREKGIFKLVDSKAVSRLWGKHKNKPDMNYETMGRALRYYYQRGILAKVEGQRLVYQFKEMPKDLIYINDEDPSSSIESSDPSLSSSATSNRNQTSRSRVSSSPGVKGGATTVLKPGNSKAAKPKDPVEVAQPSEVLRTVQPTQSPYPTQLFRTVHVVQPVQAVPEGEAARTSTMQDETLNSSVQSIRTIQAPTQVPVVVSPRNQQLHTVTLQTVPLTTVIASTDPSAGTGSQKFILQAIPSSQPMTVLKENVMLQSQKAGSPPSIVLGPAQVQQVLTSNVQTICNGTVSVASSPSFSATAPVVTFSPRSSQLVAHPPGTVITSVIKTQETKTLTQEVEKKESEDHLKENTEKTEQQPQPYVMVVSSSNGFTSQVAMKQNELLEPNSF

## TCAAGT
ELK1
  binding signal: 1.14 fold enrichment (6-mer frequency, TF over GST control)
GABPA
  binding signal: 1.07 fold enrichment (6-mer frequency, TF over GST control)
ERG
  binding signal: 1.04 fold enrichment (6-mer frequency, TF over GST control)
ELF1
  binding signal: 1.02 fold enrichment (6-mer frequency, TF over GST control)
EHF
  binding signal: 1.12 fold enrichment (6-mer frequency, TF over GST control)
SPIB
  binding signal: 1.08 fold enrichment (6-mer frequency, TF over GST control)
FEV
  binding signal: 1.05 fold enrichment (6-mer frequency, TF over GST control)
ETV5
  binding signal: 1.07 fold enrichment (6-mer frequency, TF over GST control)
ELF4
  binding signal: 1.13 fold enrichment (6-mer frequency, TF over GST control)
ELK4
  binding signal: 1.19 fold enrichment (6-mer frequency, TF over GST control)
